# Measured values from publication PMC8384837, “Expanding the binding specificity for RNA recognition by a PUF domain”.
# Positions count from the first letter of the chain named.
# How the values were obtained:
# Test in all cases: yeast three-hybrid, YBZ-1, SC-Leu-His + 0.5 mM 3-AT, 4 days
# Details in all cases: tags: N-Gal4 AD-HA kept; label: inside an RPR1-promoter hybrid RNA with tandem MS2 sites; ssRNA
# PUM1 PUF domain R4-EYG = PUM1 PUF domain R4-EYG (Homo sapiens, UniProt Q14671 828-1176, N971E;H972Y;Q975G)
# Method in brief: (§1)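 Repeat regions from input (SC-Leu) and selection (SC-Leu-His + 0.5 mM 3-AT) plates were PCR-amplified and Illumina-sequenced after four days of growth. The cells were strain YBZ-1 with a LexA–MS2 coat fusion and a HIS3 reporter, co-expressing Pumilio-1 PUF domain libraries and matching RNA elements from a centromeric plasmid. The interaction score is the log change in variant frequency from input to selection, taken in log2 with a pseudocount of 1 for absent variants.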
# PUM1 PUF domain R8-KHV = PUM1 PUF domain R8-KHV (Homo sapiens, UniProt Q14671 828-1176, N1122K;Y1123H;Q1126V)
# Method in brief: as §1
# PUM1 PUF domain R3-PFF = PUM1 PUF domain R3-PFF (Homo sapiens, UniProt Q14671 828-1176, C935P;R936F;Q939F)
# Method in brief: as §1
# PUM1 PUF domain R3-WCR = PUM1 PUF domain R3-WCR (Homo sapiens, UniProt Q14671 828-1176, C935W;R936C;Q939R)
# Method in brief: as §1
# PUM1 PUF domain R6-SWS = target: T1, PUM1 PUF domain R6-SWS (Homo sapiens, UniProt Q14671 828-1176, N1043S;Y1044W;Q1047S)
# T1 sequence: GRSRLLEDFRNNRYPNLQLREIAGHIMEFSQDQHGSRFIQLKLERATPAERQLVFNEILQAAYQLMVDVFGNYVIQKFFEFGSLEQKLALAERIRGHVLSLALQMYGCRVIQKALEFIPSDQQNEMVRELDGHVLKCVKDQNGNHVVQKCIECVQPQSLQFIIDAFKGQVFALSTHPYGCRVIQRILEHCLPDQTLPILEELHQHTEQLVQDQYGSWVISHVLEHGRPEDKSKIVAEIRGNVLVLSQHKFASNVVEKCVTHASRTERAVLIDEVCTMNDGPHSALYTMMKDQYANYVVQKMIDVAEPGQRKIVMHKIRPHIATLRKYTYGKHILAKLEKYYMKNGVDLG
# Method in brief: as §1
# PUM1 PUF domain R6-VWH = target: T2, PUM1 PUF domain R6-VWH (Homo sapiens, UniProt Q14671 828-1176, N1043V;Y1044W;Q1047H)
# T2 sequence: T1 sequence with S216V, S220H
# Method in brief: as §1
# PUM1 PUF domain R7-CFP = PUM1 PUF domain R7-CFP (Homo sapiens, UniProt Q14671 828-1176, S1079C;N1080F;E1083P)
# Method in brief: as §1
# PUM1 PUF domain R6-GWR = target: T3, PUM1 PUF domain R6-GWR (Homo sapiens, UniProt Q14671 828-1176, N1043G;Y1044W;Q1047R)
# T3 sequence: T1 sequence with S216G, S220R
# Method in brief: as §1
# PUM1 PUF domain R7-RTQ = PUM1 PUF domain R7-RTQ (Homo sapiens, UniProt Q14671 828-1176, S1079R;N1080T;E1083Q)
# Method in brief: as §1
# PUM1 PUF domain R7-ISK = PUM1 PUF domain R7-ISK (Homo sapiens, UniProt Q14671 828-1176, S1079I;N1080S;E1083K)
# Method in brief: as §1
sequence,measurement,setting,value
GGCUAGAACUAGUGGAUCCCCCGGCGCCCGGCGGCUCGAGCCCGGGUAAGUGUACAUAGUCUGCAUGCCGCCGGGCGCCAUGCCUGCAGGUCGACUCUAGAAAACAUG,binding signal,PUM1 PUF domain R4-EYG,0.47 log2 enrichment (interaction score)
GGCUAGAACUAGUGGAUCCCCCGGCGCCCGGCGGCUCGAGCCCGGGUAAGGGUAAAUAGUCUGCAUGCCGCCGGGCGCCAUGCCUGCAGGUCGACUCUAGAAAACAUG,binding signal,PUM1 PUF domain R8-KHV,2.26 log2 enrichment (interaction score)
GGCUAGAACUAGUGGAUCCCCCGGCGCCCGGCGGCUCGAGCCCGGGUAAGUGUAAUUAGUCUGCAUGCCGCCGGGCGCCAUGCCUGCAGGUCGACUCUAGAAAACAUG,binding signal,PUM1 PUF domain R3-PFF,3.19 log2 enrichment (interaction score)
same,binding signal,PUM1 PUF domain R3-WCR,1.63 log2 enrichment (interaction score)
GGCUAGAACUAGUGGAUCCCCCGGCGCCCGGCGGCUCGAGCCCGGGUAAGUGAAAAUAGUCUGCAUGCCGCCGGGCGCCAUGCCUGCAGGUCGACUCUAGAAAACAUG,binding signal,PUM1 PUF domain R6-SWS,3.49 log2 enrichment (interaction score)
same,binding signal,PUM1 PUF domain R6-VWH,7.07 log2 enrichment (interaction score)
GGCUAGAACUAGUGGAUCCCCCGGCGCCCGGCGGCUCGAGCCCGGGUAAGUAUAAAUAGUCUGCAUGCCGCCGGGCGCCAUGCCUGCAGGUCGACUCUAGAAAACAUG,binding signal,PUM1 PUF domain R7-CFP,2.42 log2 enrichment (interaction score)
GGCUAGAACUAGUGGAUCCCCCGGCGCCCGGCGGCUCGAGCCCGGGUAAGUGCAAAUAGUCUGCAUGCCGCCGGGCGCCAUGCCUGCAGGUCGACUCUAGAAAACAUG,binding signal,PUM1 PUF domain R6-GWR,3.5 log2 enrichment (interaction score)
GGCUAGAACUAGUGGAUCCCCCGGCGCCCGGCGGCUCGAGCCCGGGUAAGUUUAAAUAGUCUGCAUGCCGCCGGGCGCCAUGCCUGCAGGUCGACUCUAGAAAACAUG,binding signal,PUM1 PUF domain R7-RTQ,4.75 log2 enrichment (interaction score)
same,binding signal,PUM1 PUF domain R7-ISK,2 log2 enrichment (interaction score)
